Values joined by “and” are separate entries in the source; they are usually repeats but may differ in a detail not shown here. Equal values may be shown once. Inconclusive results are not listed. Where a call stands in place of a potency, no number is given. Active and inactive are the calls of the source. Unless noted, the call rests on the fitted dose curve; in most records, active means well fitted curve in the direction sought with a large enough effect; inconclusive means small, poorly fitted or top-dose-only effect, or another doubt; inactive means no such curve, though single readings can be large; an effect the other way counts as inactive or inconclusive.
Key:
[1] = qHTS assay for small molecule activators of the p53 signaling pathway (AID 651743; active means well fitted activation curve with a large enough effect in the signal ratio, not every such curve was filed as active; the % refers to the signal ratio); details: HCT-116 p53RE-bla, beta-lactamase FRET ratio, 16 h; activation: stronger effect = higher value
Method in brief: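 After 16 hours compound treatment at 37 C, HCT-116 cells stably expressing p53RE-driven beta-lactamase were loaded with LiveBLAzer B/G FRET substrate for 2 hours at room temperature. Fluorescence intensity served as the p53 activation read-out.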

[2] = qHTS assay for small molecule disruptors of the mitochondrial membrane potential - 1 hr assay (AID 651754; calls by dose curve; further: nearly all actives have a fitted effect of over 35% in size)
Method in brief: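 Loss of mitochondrial potential shifts the cationic dye from red mitochondrial aggregates to green cytoplasmic monomers. Cells (HepG2) are treated with compound for 1 hr before a 30 min dye incubation at 37C.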

[3] = qHTS assay for small molecule disruptors of the mitochondrial membrane potential - 5 hr assay (AID 651755; calls by dose curve; further: nearly all actives have a fitted effect of over 40% in size)
Method in brief: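 Membrane-potential dye readout: red aggregate (540 ex/590 em) versus green monomer (490 ex/535 em) fluorescence after 30 min dye loading, following 5 hr compound exposure at 37C of overnight-plated HepG2 cells.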

[4] = target: Tumor necrosis factor (Homo sapiens) (UniProt P01375); assay: qHTS assay to identify small molecules that stimulate Tumor Necrosis Factor-alpha (TNF-alpha) secretion (AID 651757; active means well fitted curve in the direction sought with a large enough effect in the signal ratio; the % refers to the signal ratio)
Method in brief: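 Human monocytic THP-1 cells are plated, treated with compound and held at 37 C for 17 hrs. Labeled anti-TNF-alpha antibody mixture is then added; after 3 hr at room temperature, TR-FRET signal reports secreted TNF-alpha.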

[5] = qHTS assay to identify small molecules that stimulate interleukin-8 (IL-8) secretion (AID 651758; active means well fitted activation curve with a large enough effect in the signal ratio; the % refers to the signal ratio)
Method in brief: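 Secreted IL-8 measured homogeneously by TR-FRET (two labelled anti-IL-8 antibodies, 1-3 h at room temperature) after a 16 h, 37 C compound treatment of THP-1 cells at 2000 cells/well.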

[6] = qHTS of Trypanosoma Brucei Inhibitors: LOPAC Validation (AID 624147)
Method in brief: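 ADP (130 uM final) triggers the TbPYK reaction after compound addition; incubation is 45 min at room temperature. Kinase-Glo Plus is then added and luminescence imaged. Normalized data are fitted to concentration-effect curves.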

[7] = target: Glucagon-like peptide 1 receptor (Homo sapiens) (UniProt P43220); assay: qHTS of GLP-1 Receptor Agonists: LOPAC Validation (AID 624148);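 further: luminescence from a luciferase reporter switched on by cAMP; higher luminescence signal means agonism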
Method in brief: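 Agonism scored as increased luciferase luminescence driven by cAMP in HEK293 clones carrying GLP-1R. Cells settled 12 hours, received compound for 4-6 hr at 37 deg C, 5% CO2, and were read after 12 min detection reagent at RT.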

[8] = qHTS of Nrf2 Activators: LOPAC Validation (AID 624149)
Method in brief: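 Cells (AREc32_Fluc) are plated at 1000 per well in OPTI-MEM containing 5% FBS and left overnight. Compounds are pinned in and incubated 24 hr at 37 deg C, and firefly luciferase is detected with Steady-Glo.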

[9] = HTS Assay for Allosteric Antagonists of the Human D2 Dopamine Receptor: Hit Validation in HTRF (AID 624455);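 further: stable D1 dopamine receptor cell line scored for blocking the D1 response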
Method in brief: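 Inhibition of the D1-mediated response is measured by HTRF in cells that stably express the D1 dopamine receptor. Compounds reaching this step are hits from calcium-flux antagonism testing at EC80 dopamine in inducible Hek293 Trex D2 cells.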

[10] = Cytotoxicity counterscreen for NFkB agonists and antagonists (AID 624476); further: potency means the concentration at half of the fitted maximal effect
[11] = qHTS Assay for Identification of Small Molecule Agonists for NFkB Signaling Pathway. (AID 624478);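 further: compounds tested together with TNF alpha at its EC50 of 10 pM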
Method in brief: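 Activators were sought in reporter cells stimulated at the TNF alpha EC50 (10 pM final). Compound and cytokine were co-incubated 5 hours at 37 C before beta-lactamase substrate detection by dual-emission fluorescence.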

[12] = Cell Proliferation Assay against the TMD8 Cell Line (AID 651645); details: TMD8 DLBCL cell line proliferation/viability; at 46.1 µM (top of the series) unless noted;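 further: cells exposed to compound for 48 h before reading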
Method in brief: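 Seed log-phase TMD8 cells in RPMI containing 5% FBS, add compounds at once, incubate 48 hours at 37C. Equilibrate to room temperature, add CellTiter-Glo, read luminescence after 15 minutes and express relative to DMSO and bortezomib controls.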

[13] = qHTS assay for small molecule agonists of the antioxidant response element (ARE) signaling pathway (AID 651741; active means well fitted activation curve with a large enough effect in the signal ratio; the % refers to the signal ratio)
Method in brief: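 Beta-lactamase reporter under ARE control in HepG2 cells, 2,000 per well, was induced by 16 h compound treatment at 37 C. Read-out was fluorescence from LiveBLAzer B/G FRET substrate after 2 h at room temperature.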

[14] = qHTS assay for small molecule activators of the nuclear factor-kappa B (NF-kB) signaling pathway (AID 651749; active means well fitted activation curve with a large enough effect in the signal ratio; the % refers to the signal ratio); details: NF-kB-bla ME-180 cells, beta-lactamase FRET ratio, 16 h; stronger effect = higher value
Method in brief: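 Activation measured after 16 hr compound treatment at 37C, 5% CO2, of 2,000 ME-180 cells/well stably expressing an NF-kB response element–driven beta-lactamase reporter, via FRET-disruption fluorescence.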

[15] = qHTS Assay for Identification of Small Molecule Antagonists for NFkB Signaling Pathway. (AID 624479; calls by dose curve;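 further: pathway stimulated with TNF alpha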; further: potency means the concentration at half of the fitted maximal effect)
[16] = Cell Proliferation Assay against the TMD8 Cell Line (Caspase readout at 16 hrs) (AID 651712); further: potency means the concentration at half of the fitted maximal effect
Method in brief: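 Caspase-Glo luminescence measured apoptosis after a 16 h, 37 C compound exposure of TMD8 cells (500 cells/well, 5% FBS RPMI). DMSO set 0% and bortezomib at 9.2 uM final set 100% activity.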

[17] = Cell Proliferation Assay against the TMD8 Cell Line (Caspase readout at 8 hrs) (AID 651713); further: potency means the concentration at half of the fitted maximal effect
Method in brief: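 Caspase 3/7 activation in ABC DLBCL TMD8 cells is measured by luminescence after an 8 h compound exposure at 37C. Relative light units are scaled between DMSO (0%) and 9.2 uM final bortezomib (100%).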

Tumor necrosis factor (Homo sapiens), sequence (P01375 whole entry, looked up): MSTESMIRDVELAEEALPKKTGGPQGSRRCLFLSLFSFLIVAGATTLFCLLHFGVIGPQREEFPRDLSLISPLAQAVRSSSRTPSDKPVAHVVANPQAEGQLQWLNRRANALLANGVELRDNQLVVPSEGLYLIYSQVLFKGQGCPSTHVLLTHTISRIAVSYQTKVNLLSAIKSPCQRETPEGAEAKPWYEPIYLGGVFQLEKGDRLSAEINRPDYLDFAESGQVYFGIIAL
Glucagon-like peptide 1 receptor (Homo sapiens), sequence (P43220 whole entry, looked up): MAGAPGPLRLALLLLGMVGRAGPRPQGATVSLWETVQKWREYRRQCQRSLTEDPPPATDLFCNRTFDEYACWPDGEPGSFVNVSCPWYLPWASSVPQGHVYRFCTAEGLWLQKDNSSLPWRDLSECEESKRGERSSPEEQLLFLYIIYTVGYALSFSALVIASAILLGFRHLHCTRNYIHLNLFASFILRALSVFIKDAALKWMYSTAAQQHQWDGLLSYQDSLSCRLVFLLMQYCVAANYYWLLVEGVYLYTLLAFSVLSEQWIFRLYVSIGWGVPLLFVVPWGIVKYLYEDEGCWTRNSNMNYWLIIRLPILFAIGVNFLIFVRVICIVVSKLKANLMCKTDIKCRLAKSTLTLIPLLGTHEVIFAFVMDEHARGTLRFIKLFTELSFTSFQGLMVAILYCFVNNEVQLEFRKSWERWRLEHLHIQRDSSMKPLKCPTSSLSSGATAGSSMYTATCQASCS

CS(=O)(=O)OCCCCOS(C)(=O)=O
activation [1]: 1.64% (inactive) and 0.944% (inactive) and -3.49% (inactive) | Potency [2]: inactive | Potency [3]: inactive | Potency [4]: inactive | outcome [5]: inactive

CC(C)c1ccc2c(c1)c(SC(C)(C)C)c(CC(C)(C)C(=O)O)n2Cc1ccc(Cl)cc1
Potency [6]: inactive | outcome [7]: inactive | outcome [8]: inactive | outcome [9]: inactive | Potency [10]: 8.33 µM (active) | outcome [11]: inactive | viability (% of control) [12]: 9.44%

Cc1ccc(C)c(OCCCC(C)(C)C(=O)O)c1
Potency [13]: inactive | activation [14]: -1.25% (inactive) and -0.0385% (inactive) | Potency [2]: inactive | Potency [3]: inactive | Potency [4]: inactive

Cc1cccc(-c2[nH]ncc2-c2ccc3ncccc3n2)n1
Potency [10]: inactive | outcome [11]: inactive | Potency [15]: 13.7 µM (active) | viability (% of control) [12]: 76.5% [at 92.2 µM] | Potency [16]: inactive | Potency [17]: inactive

COc1cc2c(N3CCN(C(=O)Nc4ccc(OC(C)C)cc4)CC3)ncnc2cc1OCCCN1CCCCC1
outcome [11]: inactive | Potency [15]: inactive | viability (% of control) [12]: 19.9%

O=Nc1c(-c2c(O)[nH]c3cc(Br)ccc23)[nH]c2ccccc12
Potency [6]: inactive | outcome [7]: inactive | outcome [8]: inactive | outcome [9]: inactive

CC(C)C[C@H](NC(=O)[C@H](Cc1ccccc1)NC(=O)c1cnccn1)B(O)O
Potency [10]: 0.0093 µM (active) | outcome [11]: inactive | Potency [15]: 0.0053 µM (active) | viability (% of control) [12]: 1.72% | Potency [16]: 0.0026 µM (active) | Potency [17]: 0.833 µM (active)

Cc1ccc(Nc2nccc(N(C)c3ccc4c(C)n(C)nc4c3)n2)cc1S(N)(=O)=O
Potency [10]: inactive | outcome [11]: inactive | Potency [15]: 16.8 µM (active) | viability (% of control) [12]: 13.2% | Potency [17]: inactive

Oc1ccc2ccccc2c1SSc1c(O)ccc2ccccc12
outcome [7]: inactive | outcome [8]: inactive | outcome [9]: inactive

Cc1nc(Nc2ncc(C(=O)Nc3c(C)cccc3Cl)s2)cc(N2CCN(CCO)CC2)n1
outcome [11]: inactive | Potency [15]: 16.8 µM (active) | viability (% of control) [12]: 8.11% | Potency [17]: inactive

CCN(CC)CCOc1ccc(Nc2ncc3cc(-c4c(Cl)cccc4Cl)c(=O)n(C)c3n2)cc1
Potency [10]: 2.35 µM (active) | outcome [11]: inactive | Potency [15]: 7.49 µM (active) | viability (% of control) [12]: 0.582% | Potency [17]: 26.4 µM (active)

O=c1c(O)c(-c2cc(O)c(O)c(O)c2)oc2cc(O)cc(O)c12
outcome [7]: inactive | outcome [8]: inactive | outcome [9]: inactive

CC(=O)Nc1ccc(O)cc1
Potency [13]: inactive | Potency [4]: inactive

O=C(CCc1ccc(O)cc1)c1c(O)cc(O)cc1O
Potency [6]: inactive | outcome [7]: inactive | outcome [8]: inactive | outcome [9]: inactive

Reference: PubChem BioAssay (NCATS)
